Gli-Sufu antag: Gli-Sufu pathway antagonism | Sufu-KO-LIGHT fibroblasts, Gli luciferase reporter luminescence | inhibition, % at 5 µM | actives 0.74% (n = 340,000) | AID 588413;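 active = inhibition above about 55%, limit read from the data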;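 note: 0% = DMSO-treated cells and 100% = wells with medium but no cells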
Beta cell apopt: blocks beta cell apoptosis; AID 435005; actives 0.8% (n = 300,000); INS-1E cytokine-induced death, ATP luminescence, 48 h; percent of positive-control rescue, neutral wells zero; protection from apoptosis, % (test concentration not listed);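 active = Every replicate reaches about 75%, or at least half do and their mean reaches it too, limit read from the data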;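 note: 0% = cytokine-treated negative control wells and 100% = positive control rescue; higher means more ATP so stronger rescue from cytokine killing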
697 NFkB inh: lowers PMA/ionomycin-induced NF-kB signal in 697 B cells | actives 0.33% (n = 330,000) | AID 435022 | inhibition, % at 4 µM | 697 B-cell NF-kB luciferase reporter, 16 h; in the data active = inhibition above about 35%
Mdm2-MdmX inh: human Mdm2/MdmX binding inhibition. SaOS-2 split-luciferase Mdm2/MdmX complementation, luminescence. inhibition, % at 8 µM. actives 3% (n = 330,000). AID 485346;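 active = inhibition of at least 50% at 8 µM in the primary screen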
Jurkat NFkB inh: lowers PMA/ionomycin-induced NF-kB signal in Jurkat cells. PMA/ionomycin-induced NF-kB luciferase reporter, luminescence. inhibition, % at 4 µM. actives 0.53% (n = 330,000). AID 435003; in the data active = inhibition above about 50%
Mdm2-MdmX conf: human Mdm2/MdmX binding inhibition, confirmed | shares compounds with Mdm2-MdmX inh | AID 489028 | inhibition, % at 8 µM | actives 55% (n = 10,000) | luminescent assay; in the data active = inhibition above about 40%
FLuc counter: counter-screen for Mdm2/MdmX inhibitors: full-length luciferase. shares compounds with Mdm2-MdmX inh. SaOS-2 full-length luciferase counterscreen, luminescence. inhibition, % at 8 µM. actives 77% (n = 6,200);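 active = mean inhibition at 8 µM reaching about 37%, which flags the compound as non-specific, limit read from the data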;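 note: p53-null SaOS-2 cells with luciferase driven by a doxycycline-inducible promoter; compound on cells about two nights before reading with doxycycline added after day one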
Gli antag conf: Gli-SUFU antagonism confirmation, single concentration. shares compounds with Gli-Sufu antag. inhibition, % at 5 µM. actives 40% (n = 2,500). Sufu-KO-LIGHT cells, Gli luciferase reporter, luminescence;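 active = mean inhibition at 5 µM reaching about 45%, limit read from the data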;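 note: plate controls were DMSO-treated cells for no effect and wells lacking cells for full effect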
Gli cytotox: cytotoxic in Gli-SUFU antagonist counter-screen | shares compounds with Gli-Sufu antag | Sufu-KO-LIGHT cells cytotoxicity, ATP luminescence | cytotoxicity, % at 5 µM | actives 32% (n = 2,500);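 active = mean cytotoxicity at 5 µM above about 25%, limit read from the data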;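 note: cells exposed to compound overnight for roughly 16 to 18 hours; plate controls were DMSO wells with cells for no effect and medium without cells for full effect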
Wnt3a counter: inhibits Wnt3a reporter, counter-screen for Gli-SUFU antagonists; AID 651995; inhibition, % at 6.25 µM; actives 20% (n = 2,500); Wnt-LIGHT cells, Wnt3a-driven luciferase reporter, luminescence; shares compounds with Gli-Sufu antag;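 active = mean inhibition above about 25%, limit read from the data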
The depositor's hits bear a star; x = no result shown. Shown are actives, neighbours in structure and some others; about 4% of the full set was active somewhere.

SMILES | Gli-Sufu antag | Beta cell apopt | 697 NFkB inh | Mdm2-MdmX inh | Jurkat NFkB inh | Mdm2-MdmX conf | Gli antag conf | Gli cytotox | Wnt3a counter | others
c1ccc2c3c([nH]c2c1)CNCC3 | 14.3 | -1.2 | -4.9 | -3.6 | -5.9 | x | x | x | x
Cn1cccc1/C=C1/C(=O)NC(=O)N(Cc2ccccc2)C1=O | 52.7 | 3.5 | -53.7 | 29.8 | 15.6 | x | 45.1* | 38.4* | 26.0*
CC12CCC3C(CCC4(O)CC(O)CCC34C=O)C1(O)CCC2C1=CC(=O)OC1 (configuration not stated) | 3.6 | x | x | x | x | x | x | x | x
Cc1cccc(-n2c(/C=C/c3ccc([N+](=O)[O-])o3)nc3ccccc3c2=O)c1 | 72.5* | -13.2 | -29.5 | 93.8* | 25.3 | 57.2* | 62.9* | 30.6* | 22.2 | FLuc counter=41.8*
CCOc1cccc(=NC2CCCCC2)c2c(C)n(C)c(C)c12 | 85.7* | 67.2 | 3.1 | 53.8* | 6.8 | 26.0 | 88.5* | 44.4* | 4.3
COc1ccc(CNC(=O)C(NC(C)=O)C(C)C)cc1OC (configuration not stated) | 6.2 | -10.0 | 12.8 | 5.8 | 9.5 | x | x | x | x
Fc1ccc(C(OCCN2CCN(CCCc3ccccc3)CC2)c2ccc(F)cc2)cc1 | 5.4 | 102.1* | -1.9 | 82.8* | 16.6 | 58.6* | x | x | x | FLuc counter=30.4
CN(C)c1ccc(C=C(C#N)C#N)cc1 | -5.2 | 2.5 | -25.3 | 28.3 | -7.9 | x | x | x | x
O=C(C(=O)N1CCOCC1)c1cn(CCCOc2ccccc2)c2ccccc12 | -11.4 | -2.2 | 14.5 | 14.3 | 10.7 | x | x | x | x
Cc1ccc(C(C)C)c(OCC(=O)N2CCN(Cc3nc4cc([N+](=O)[O-])ccc4n3C)CC2)c1 | -1.3 | 1.3 | -0.2 | 45.6 | 0.3 | x | x | x | x
COc1cc2c3c(c1OC)Oc1ccc(cc1)C[C@H]1c4c(cc(OC)c(OC)c4Oc4ccc(cc4)C[C@@H]3N(C)CC2)CCN1C | 64.7* | x | -27.3 | 100.5* | 8.5 | 74.4* | 20.4 | -4.6 | -0.6 | FLuc counter=35.2
CCC(Oc1cc(Cl)ccc1Cl)C(=O)N1CCC2(CC1)OCCO2 (configuration not stated) | 0.9 | 4.7 | -7.4 | -15.7 | 8.9 | x | x | x | x
Cc1c(N=Cc2c(O)n(Cc3ccco3)c(=O)[nH]c2=O)c(=O)n(-c2ccccc2)n1C | -17.6 | -2.5 | 14.1 | 4.5 | -8.1 | x | x | x | x
O=C1CN=C(c2cc([N+](=O)[O-])ccc2Cl)c2cc([N+](=O)[O-])ccc2N1 | -0.1 | 0.1 | -20.1 | -7.5 | 4.7 | x | x | x | x
COc1ccc(O)c2c(=O)c3c(OC)cc4c(c3oc12)C1C=COC1O4 (configuration not stated) | 60.2* | 23.9 | 26.9 | 73.7* | 1.0 | 63.2* | 68.6* | 37.2* | 20.4 | FLuc counter=41.6*
COc1cc(/C=C/c2nc3ccccc3c(=O)n2-c2ccccc2O)ccc1O | 7.1 | -0.7 | 34.5 | 68.6* | 1.2 | 18.1 | x | x | x
O=C1NC2C(=CC(O)C(O)C2O)c2cc3c(c(O)c21)OCO3 (configuration not stated) | 84.0* | x | x | x | x | x | 92.3* | 78.4* | 104.2*
N[C@@H](Cc1ccc(N(CCCl)CCCl)cc1)C(=O)O | 11.3 | 10.9 | -23.7 | 68.1* | -12.3 | 39.6 | x | x | x | FLuc counter=36.4*
COc1ccc(-c2nn(CCC#N)cc2C(=O)NCc2ccccc2)cc1[N+](=O)[O-] | -2.2 | -9.8 | 4.4 | 0.3 | -9.3 | x | x | x | x
N#CC(C#N)=C(N)c1cccnc1 | 0.3 | x | -38.7 | 54.8* | -17.2 | -24.1 | x | x | x
C[C@@H]1CN(C2CCC(C#N)(c3ccc(F)cc3)CC2)CC[C@]1(C(=O)O)c1ccccc1 (some centres not stated) | -7.5 | -9.3 | 9.4 | 19.3 | -1.7 | x | x | x | x
CCCCCc1nc2c(c(=O)c3ccccc3n2C)c(=O)n1C1CCCCCC1 | 51.5 | 110.7* | 6.7 | 69.0* | 8.7 | 35.4 | 36.5 | 23.9 | -7.0
CC(=O)NC(Cc1ccc(N(CCCl)CCCl)cc1)C(=O)O (configuration not stated) | 8.0 | x | 10.7 | 0.3 | 11.3 | x | x | x | x
O=C1Nc2cc(C(=O)N3CCC4(CC3)OCCO4)ccc2S/C1=C\c1ccccc1 | -7.7 | 16.9 | -31.3 | 60.6* | 47.0 | 50.1* | x | x | x | FLuc counter=66.3*
O=C1NC(=O)C2(CCCC2)C(=O)N1 | 4.4 | x | x | x | x | x | x | x | x
SMILES | Gli-Sufu antag | Beta cell apopt | 697 NFkB inh | Mdm2-MdmX inh | Jurkat NFkB inh | Mdm2-MdmX conf | Gli antag conf | Gli cytotox | Wnt3a counter | others
O=c1[nH]cnc2nc(-c3ccc(N(CCCl)CCCl)cc3)[nH]c12 | -96.6 | x | x | x | x | x | x | x | x
CC(CCN1CC1)=NNC(=O)Nc1cccc2ccccc12 | 0.6 | x | x | x | x | x | x | x | x
CCCCOC(=O)COc1cc(C)cc2oc(=O)c3c(c12)CCC3 | 2.6 | 2.7 | -7.9 | 23.0 | -1.6 | x | x | x | x
C[n+]1c(-c2ccccc2)cc(-c2ccc(Cl)cc2)cc1-c1ccccc1 | 19.8 | 38.5 | -23.8 | 23.1 | 6.6 | x | x | x | x
O=C1NC2C(=CC(O)C(O)C2O)c2cc3c(cc21)OCO3 (configuration not stated) | 71.2* | x | x | x | x | x | 69.9* | 2.9 | 101.6*
O=c1c2ccccc2nc(/C=C/c2ccccc2)n1-c1ccccc1O | 21.6 | 3.3 | 9.7 | 52.6* | -0.8 | 24.5 | x | x | x
CO[C@@H]1C=CC23c4cc5c(cc4CO[C@]2(O)CN(C)[C@H]3C1)OCO5 (some centres not stated) | -18.8 | -1.4 | 7.3 | 9.8 | -15.2 | x | x | x | x
CCCCCc1nc2ccccc2c(=O)n1-c1ccccc1[N+](=O)[O-] | 2.1 | -0.3 | 1.8 | -32.9 | 7.7 | x | x | x | x
Cc1cc(-c2ccccc2)cc(C)[n+]1Cc1ccccc1 | 79.2* | 108.9* | -10.0 | -18.5 | 19.3 | x | 84.2* | 16.5 | 32.3*
CC(=O)O/C(=C1\CC2C3CC=C4CC(OC(C)=O)CCC4(C)C3CCC2(C)C1=O)C(F)(F)F (configuration not stated) | -0.5 | x | x | x | x | x | x | x | x
Cc1cc(C)cc(NC2=NCCCS2)c1 | 41.5 | 1.0 | 12.8 | 17.6 | 9.6 | x | x | x | x
CCCCCCn1c(=O)c(C(=O)Nc2cnccn2)c(O)c2ccccc21 | 78.5* | 27.8 | -16.3 | 61.3* | -17.3 | 52.0* | 78.6* | -6.8 | 29.8* | FLuc counter=46.3*
Cn1c(NN=O)nc2ccccc21 | 82.8* | 100.3* | -1.6 | 59.1* | 21.5 | 82.5* | 37.0 | 23.0 | 12.5 | FLuc counter=35.8
